Some test systems named below: NCI-H23 lung; NCI-H226 lung; NCI-H322M lung; HOP-62 NSCLC; NCI-H460 lung; HOP-92 NSCLC; NCI-H522 lung; A549/ATCC NSCLC; 786-0 renal; DU-145 prostate; K-562 leukemia; MALME-3M melanoma; MDA-MB-231 breast; RXF 393 renal; SF-268 CNS; SF-295 CNS; SF-539 CNS; UACC-257 melanoma; M14 melanoma; COLO 205 colon.
Assay in all cases: NCI-60 one-dose screen, 48 h (100 = growth as untreated, 0 = no growth, -100 = all killed)
What all share (settings): 10 µM unless noted

The panel holds about 83,000 compounds, 20% with a hit somewhere; the sample as a whole holds those more often.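 Results are percent growth after 48 hours of single-concentration exposure. 100 means growth as in untreated cells, lower positive values show inhibition; negative values down to -100 show cell death.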 A number with no mark means an inactive call. Calls of active or inactive are those of the source. The calls were made as follows: active = growth percent below 10; inactive = the rest.

For the compound `Clc1ccc2c(c1)c(-c1ccccc1)nc1nncn12`, the growth was 98.6% in the test with NCI-H23 lung; 114% with NCI-H226 lung; 114% in the test on NCI-H322M lung; 105% in the test with HOP-62 NSCLC; 117% with NCI-H460 lung; 119% in the test with HOP-92 NSCLC. The growth in the test with NCI-H522 lung is 93.1%; with A549/ATCC NSCLC, 106%; with 786-0 renal, 94.2%; in the test on DU-145 prostate, 112%; with K-562 leukemia, 119%; with MALME-3M melanoma it was 113%. Moreover, the growth in the test with MDA-MB-231 breast was 119%; in the test with RXF 393 renal, 135%; with SF-268 CNS it was 95.6%; in the test on SF-295 CNS it was 101%; in the test on SF-539 CNS, 95.1%; with UACC-257 melanoma, 115%. Also, the growth in the test on M14 melanoma was 110%.
With `O=S(=O)(O)c1cc(O)c2c(N=Nc3ccc(Nc4ccccc4)c4c(S(=O)(=O)O)cccc34)cc(S(=O)(=O)O)cc2c1`, the growth with NCI-H23 lung is 100%; in the test on NCI-H226 lung it was 101%; in the test with NCI-H322M lung, 120%; with HOP-62 NSCLC, 100%; in the test on NCI-H460 lung it was 105%; with HOP-92 NSCLC, 101%. Besides, the growth with NCI-H522 lung was 93.5%; in the test on A549/ATCC NSCLC it was 101%; with 786-0 renal it was 102%; with DU-145 prostate it was 107%; in the test on K-562 leukemia, 112%; in the test with MALME-3M melanoma, 130%. Further, the growth in the test with MDA-MB-231 breast was 102%; with RXF 393 renal, 109%; in the test on SF-268 CNS, 101%; in the test on SF-295 CNS, 105%; in the test with SF-539 CNS, 96.2%; in the test with UACC-257 melanoma, 95.6%. Besides, the growth in the test with M14 melanoma is 103%.
Consider `COc1ccc(/C=C/C(=O)c2ccc(Nc3ncnc4ccccc34)cc2)cc1OC`, for which the growth with NCI-H23 lung was 73.3%; in the test with NCI-H226 lung it was 104%; in the test with NCI-H322M lung it was 92.4%; in the test with HOP-62 NSCLC it was 92.8%; with NCI-H460 lung it was 83.8%; in the test on HOP-92 NSCLC it was 74%. Also, the growth was 92.7% with NCI-H522 lung; 68.3% with A549/ATCC NSCLC; 79.2% in the test on 786-0 renal; 83.1% in the test with DU-145 prostate; 101% in the test on MALME-3M melanoma; 72.1% in the test on MDA-MB-231 breast. Also, the growth was 68.1% in the test with SF-268 CNS; 79.6% in the test with SF-295 CNS; 98.1% with SF-539 CNS; 98.6% with UACC-257 melanoma; 64.7% in the test on M14 melanoma.
As to `C=CCn1c(SCC(=O)Nc2ccc(C(=O)/C=C/c3cc(OC)c(OC)c(OC)c3)cc2)nnc1-c1cc(-c2ccc(S(C)(=O)=O)cc2)nc2ccccc12`, the growth in the test with NCI-H23 lung is 85.6%; in the test on NCI-H226 lung it was 85.3%; in the test with NCI-H322M lung, 93.5%; in the test with HOP-62 NSCLC, 111%; in the test on NCI-H460 lung, 97.2%; in the test with HOP-92 NSCLC, 112%. In addition, the growth is 86.5% in the test with NCI-H522 lung; 99.4% in the test on A549/ATCC NSCLC; 93.6% with 786-0 renal; 94.5% in the test on DU-145 prostate; 50.5% in the test on K-562 leukemia; 89.3% with MALME-3M melanoma. In addition, the growth is 77.7% in the test on MDA-MB-231 breast; 60.9% with RXF 393 renal; 86.9% with SF-268 CNS; 97.4% with SF-295 CNS; 86% with SF-539 CNS; 102% with UACC-257 melanoma.
Take `COC(=O)C1NC(=S)N(c2ccc(Cl)cc2)C1/C=C/c1ccccc1` (stereo not drawn): the growth was 91% in the test with NCI-H23 lung; 104% with NCI-H226 lung; 110% in the test on NCI-H322M lung; 103% in the test with HOP-62 NSCLC; 109% with NCI-H460 lung; 78.6% in the test with HOP-92 NSCLC. Moreover, the growth in the test on NCI-H522 lung was 93.7%; in the test with A549/ATCC NSCLC, 98.1%; with COLO 205 colon it was 108%; in the test with DU-145 prostate, 100%; in the test on K-562 leukemia, 106%; in the test on MALME-3M melanoma, 103%. Besides, the growth with MDA-MB-231 breast was 95%; with RXF 393 renal it was 110%; with SF-268 CNS, 101%; in the test on SF-295 CNS, 91%; in the test with SF-539 CNS, 94.6%; in the test on UACC-257 melanoma it was 99.3%. Besides, the growth in the test on M14 melanoma is 87.1%.
`O=C1Nc2c(ccc(Cl)c2Cl)/C1=C/c1ccccn1`: the growth is 81.5% in the test with NCI-H23 lung; 93.5% with NCI-H226 lung; 93.4% in the test with NCI-H322M lung; 88.5% in the test with HOP-62 NSCLC; 97.6% in the test on NCI-H460 lung; 66.2% in the test with HOP-92 NSCLC. Further, the growth in the test on NCI-H522 lung is 71%; with A549/ATCC NSCLC it was 13%; with 786-0 renal it was 12.5%; in the test with COLO 205 colon, 108%; in the test with DU-145 prostate, 104%; with MALME-3M melanoma, 85.5%. In addition, the growth with MDA-MB-231 breast was 84.7%; with SF-268 CNS, 84.8%; with SF-295 CNS it was 107%; in the test on SF-539 CNS, 92.8%; with UACC-257 melanoma, -20.9% (active); in the test on M14 melanoma, 69.9%.
Take `Cc1ccc(O)c(C(=O)O)c1`: the growth in the test with NCI-H23 lung was 100%; in the test on NCI-H226 lung, 105%; with NCI-H322M lung, 115%; with HOP-62 NSCLC, 99.8%; in the test on NCI-H460 lung it was 103%; in the test on HOP-92 NSCLC it was 101%. For the same compound, the growth in the test with NCI-H522 lung was 99%; with A549/ATCC NSCLC, 103%; with 786-0 renal, 104%; with DU-145 prostate it was 114%; in the test with K-562 leukemia it was 98.2%; in the test on MALME-3M melanoma it was 128%. The growth is 114% in the test with MDA-MB-231 breast; 121% in the test with RXF 393 renal; 104% with SF-268 CNS; 114% in the test with SF-295 CNS; 116% with SF-539 CNS; 108% in the test on UACC-257 melanoma. In addition, the growth in the test with M14 melanoma was 116%.
On to `COc1ccc(C2CC(n3nnnc3-c3ccccc3)=NN2)cc1` (stereo not drawn), for which the growth in the test on NCI-H23 lung was 82%; in the test on NCI-H226 lung, 75.1%; in the test with NCI-H322M lung, 69.9%; in the test with HOP-62 NSCLC, 78.4%; in the test with NCI-H460 lung, 71.2%; with HOP-92 NSCLC, 80.1%. Moreover, the growth with NCI-H522 lung was 47.1%; in the test with A549/ATCC NSCLC, 60.2%; with COLO 205 colon, 91.8%; with DU-145 prostate, 70.5%; in the test on K-562 leukemia it was 15.6%; with MALME-3M melanoma, 73.9%. Moreover, the growth was 40.2% in the test on MDA-MB-231 breast; 102% with RXF 393 renal; 75.4% with SF-268 CNS; 27.2% with SF-295 CNS; 37.9% with SF-539 CNS; 101% in the test on UACC-257 melanoma. For the same compound, the growth in the test on M14 melanoma was 35.4%.

These data come from PubChem BioAssay (NCI).
